# Assay results published in ChEMBL document CHEMBL4888484, “Replenishing the malaria drug discovery pipeline: Screening and hit evaluation of the MMV Hit Generation Library 1 (HGL1) against asexual blood stage Plasmodium falciparum ,using a nano luciferase reporter read-out” (2022).
# Among all 4,800 compounds or so, about 420 (8.8%) showed an effect of 50% or more. The full list was thinned out, with strong results kept by preference.
# System: Plasmodium falciparum
# Assay: Confirmatory screen in NF54 nanoGlo assay, in single point, at 2uM, 72h
# Assay type: functional, Erythrocyte
# Conditions: timepoint 72 hour
row,SMILES,% Inhibition
1,COc1ncccc1CNC(=O)[C@@H]1CCN(c2cc(C)cc(C)c2)C1=O,3%
2,COc1ccccc1C(=O)Nc1ccc(N2CCCN(C)CC2)cc1C(=O)O,-12%
3,Cc1csc(C(C)(C)NC(=O)NCCC2=CCCC2)n1,-3%
4,COc1cccc(CNC(=O)Cn2c(=O)n(Cc3cccc(OC)c3)c(=O)c3sccc32)c1,2%
5,CCc1ccc(CN2C(=O)c3c(C(=O)OC)ncn3C[C@@]2(C)C(=O)NC2CCCC2)cc1,-6%
6,COc1cc(Br)ccc1C1NC(=O)C2COCCN21 (stereo not given),7%
7,CN(C)c1nc(N)cc(-c2cccc3cccnc23)n1,44%
8,C[C@H]1CN(Cc2cc3c(cc2Br)OCO3)CCN1S(C)(=O)=O,-2%
9,CN(CC(F)(F)F)S(=O)(=O)c1ccc(C(=O)O)cc1,-5%
10,COc1ccc(S(=O)(=O)Nc2c(C)nc3ncnn3c2O)cc1,-18%
11,COc1cc(Cl)c(C)cc1NC(=O)c1nc2cc(C)c(C)cc2n(C)c1=O,-3%
12,FC(F)(F)C1CN(c2nc(-c3ccccn3)nc3c2CCC3)C1,67%
13,COc1ccc(-n2c(C)nn(Cc3ccccc3)c2=O)cc1,-11%
14,Cc1ncoc1C(=O)N1CC(F)(F)C[C@H]1Cn1cc(C(=O)N2CCOCC2)nn1,-1%
15,Cc1oc2ncn(CCN3CCCC3)c(=O)c2c1C(=O)Nc1ccc(C#N)cc1,34%
16,Cc1nn(C)c(C)c1-c1cc(C(=O)Nc2sc3c(c2C#N)CCCC3)c2ccccc2n1,-13%
17,C=CCCCNc1ccc(C(N)=O)c(F)c1,-1%
18,CC(C)CC[C@@H](CCNC1CCN(C)CC1)c1ccc(Cl)cc1,80%
19,Cc1noc(C)c1CS(=O)(=O)CCC(=O)NC1CCCCC1,-11%
20,Cc1ccccc1S(=O)(=O)NCc1nnc(C(=O)Nc2ccc(F)cc2F)s1,-5%
21,COc1ccc(N2CCN(Cc3c(O)nc(O)c(C#N)c3C)CC2)cc1,-3%
22,O=C(Nc1ccccc1Cl)N1CCC(N2CCc3sccc3C2)CC1,37%
23,COc1ccc(-[n+]2c(-c3ccccc3)cn3c2CCC3)cc1,77%
24,O=C(COc1ccccc1)Nc1ccc2c(c1)C(O)=Nc1cccnc1O2,58%
25,N[C@H]1C[C@@H](c2cc(N3CCN(C4CCCCC4)CC3)nc(N3CCCC3)n2)C1,44%

row,SMILES,% Inhibition
1,CC[N+](C)(CC)CCOc1cc(C)c2ccccc2n1,53%
2,O=C(N[C@H]1C[C@@H]2C[C@H]1CN2C(=O)c1cccc(C(F)(F)F)c1)c1ccccc1,3%
3,CC1(C)CCC[C@@H]1NS(=O)(=O)c1ccc(C(=O)N2CCOCC2)cc1,4%
4,CNc1nc(NCCc2ccccc2)nc2ccccc12,80%
5,Cc1cccc(Cn2ccc(-c3cccc(OCc4ccc(Cl)cc4Cl)c3)n2)c1,-4%
6,CC(C(=O)Nc1nccs1)N1CCCC(c2ccn[nH]2)C1 (stereo not given),50%
7,Cc1ccccc1[C@H]1CCN(c2ccc(NC(=O)c3ccc(F)cc3)c(C(=O)O)c2)C1,-11%
8,O=c1cc2c(nn1Cc1ccccc1Cl)-c1ccccc1CC2,-8%
9,O=C(NC1CC1)c1nc(C(=O)N2CCN(c3ccccn3)CC2)cs1,-1%
10,COCCCN1CC(=O)N[C@@H]2CN(C(=O)CCc3cccnc3)CC[C@@H]2OCc2cccc(c2)Oc2cc(ccc2OC)C1,14%
11,Cc1nn(-c2ccccn2)c(O)c1C(c1ccccc1)c1c(C)nn(-c2ccccn2)c1O,90%
12,Cc1ccc(-c2nn[nH]n2)cc1-n1cccn1,-2%
13,Cc1cc(C)nc([C@@H](C#N)C(=O)c2ccnc(OCC(F)F)c2)n1,-7%
14,COc1cc(C)c2[nH]c3c(c(=O)c2c1)CN(CC(=O)Nc1ccc(C)c(F)c1)CC3,0%
15,Cc1nc[nH]c1CN1CCN(C(=O)CCC(C)C)[C@H]2CS(=O)(=O)C[C@H]21,0%
16,Cc1nn(C)c(NC(=O)Nc2cccc(Cl)c2)c1C1=CCCCC1,-5%
17,CC1CCN(C[C@H]2CCCCCN2C(=O)NCCc2ccccc2)CC1,34%
18,Cc1cc(C(=O)NCCCn2cccn2)nc(N2CCOCC2)n1,0%
19,CC(C)(C(=O)Nc1nccs1)c1cccnc1,-2%
20,O=C(O)C1C2C=CC(O2)C1C(=O)NC1CCCc2ccccc21 (stereo not given),-4%
21,Cc1cc2ncn([C@@H](C)c3nc(-c4cnccn4)cs3)c2cc1C,0%
22,Cc1cc(C)n(C(=O)CNC(=O)c2ccccn2)n1,2%
23,C[C@H](NC(=O)c1nnn(C)c1C(F)(F)F)c1cscn1,7%
24,CCCCN(CC)CCNC(=O)C1CCN(C2=NS(=O)(=O)C(c3ccc(OC)cc3)=C2C)CC1,32%
25,Cc1cc(N2C(=O)CCS2(=O)=O)ccc1S(=O)(=O)NC1CCCC1,7%

row,SMILES,% Inhibition
1,CC(C)CNC(=O)N1CCCC[C@H]1c1noc(COc2ccc(F)cc2)n1,-9%
2,O=C(Cn1cnc2cc3c(cc21)OCCCO3)N1CCc2ccccc21,0%
3,Cc1cc(C)c(OC(=O)c2ccc(Cl)cc2Cl)c(CNC(=O)c2ccccc2)c1,-16%
4,O=C(Nc1ccc(OC2CCC2)c(F)c1)N1CC[C@H](O)C1,-2%
5,Cc1ccc(-c2nc3c(c(=O)n2CC(=O)NC[C@H]2CCCO2)CCN(Cc2ccccc2)C3)cc1,-9%
6,N#Cc1cc(S(=O)(=O)NCCN(C2CC2)S(=O)(=O)c2ccc(Cl)c(C#N)c2)ccc1Cl,75%
7,CC[C@@H](CO)NC(=O)Nc1ccc(Cl)cc1,6%
8,CCN(CC(=O)Nc1ccccc1OC)C(=O)c1ccc(S(=O)(=O)N2CCOCC2)cc1,10%
9,COc1cc(N2CCn3c(nc4cc(Cl)ccc43)C2)ccc1NC(=O)c1ccccc1OC,4%
10,CC(C)(CC(=O)O)CC(=O)Nc1ccc(Cc2nnc3ccccn23)cc1,-4%
11,CCc1nc2cc(N3CCC(C(=O)Nc4ccc5c(c4)OCO5)CC3)cnc2nc1CC,61%
12,CC1CCC(c2noc([C@H]3CCO[C@@H]3c3cncc(Br)c3)n2)CC1 (stereo not given in full),52%
13,CN1CCCN(c2ccnc3ccsc23)CC1,2%
14,CCOc1cc(Cl)ccc1C(=O)NC1CCN(C[C@H]2CCOC2)CC1,1%
15,Cc1cc(C)n(-c2ccc(CN3C(=O)NC4(CCCC4)C3=O)cc2)n1,-4%
16,O=S(=O)(Nc1cccc(-c2nnc3n2CCC3)c1)c1ccc2c(c1)OCCCO2,-12%
17,COc1cc([C@H](CC(=O)NC2CCN(Cc3ccccc3)CC2)N2Cc3ccccc3C2=O)cc(OC)c1OC,33%
18,C=CCNC(=S)NS(=O)(=O)c1ccc(Cl)cc1,3%
19,O=S(=O)(c1ccc(Br)cc1)N1CCOC12CCCCC2,-7%
20,Oc1ccc(-c2nnc(-c3ccc(O)cc3)nn2)cc1,51%
21,Cc1ccc(S(=O)(=O)Nc2cc3nc4ccccc4nc3n2CCc2ccccc2)cc1,100%
22,NS(=O)(=O)c1ccc(CCNc2nc(-c3ccccc3)nc3ccccc23)cc1,-2%
23,CC[C@@H](CO)NCc1cccc(OC)c1OCC(=O)NC(C)(C)C,-8%
24,O=C(Oc1cccc2cccnc12)c1ccc(-c2ccccc2)cc1,2%
25,O=C(c1cccs1)N1CCN(C2CCCCCC2)CC1,1%

row,SMILES,% Inhibition
1,CC1NC2(C(=O)N(Cc3ccc(F)cc3)c3ccccc32)C2C(=O)N(c3cccc4ccccc34)C(=O)C12 (stereo not given),4%
2,Cc1nc(COc2nc(C(C)(C)C)no2)cs1,-10%
3,Cn1ccc(NC(=O)C(=O)N2CC[C@H](c3ccco3)C2)n1,-1%
4,CC1(C)Cc2nc3ccccc3c(NCc3ccccc3)c2[C@@H](O)C1,44%
5,CN(Cc1cc(C(F)(F)F)ccc1Cl)[C@H]1CCc2nn(C)c(=O)n2CC1,-8%
6,Cc1cc(N2CC(OCc3ccccc3)C2)nc(Nc2cccc(O)c2)n1,96%
7,Cc1cc(-c2ccco2)cc(Cl)c1N,-1%
8,COc1nc(N)nc(C(Cl)(Cl)Cl)n1,0%
9,O=C(Nc1nc2cccc(Cl)c2o1)c1cccc(F)c1,92%
10,OC(CC(Nc1ccc(Cl)cc1)c1ccccc1)c1ccccc1 (stereo not given),-8%
11,Cc1ccc(N2CCN(S(=O)(=O)c3ccccc3)[C@@H](C)C2=O)cc1F,-5%
12,CC(C)(C)C(=O)NCCNC(=O)c1ccccn1,8%
13,O=C(c1cc(-c2ccncc2)on1)N1CCOC2(CCCCCC2)C1,-6%
14,Cc1ccc(NC(=O)c2cc[nH]n2)c(C)c1,-18%
15,Cc1nn(CCC(=O)NC2CCCC2)cc1Br,-10%
16,O=C(O)Cc1sc(-c2ccccc2)nc1O,1%
17,CN1CCN(C(=O)[C@H](C(=O)c2ccccc2)n2cc(Cl)ccc2=O)CC1,-9%
18,CCn1nccc1C(=O)NC1CCN(c2nnc3ccc(Cl)cn23)CC1,0%
19,O=C1N[C@H]2C[C@@H](C(=O)NC[C@H]3O[C@H](CCOc4cc(-c5ccccc5)ccc41)CC[C@@H]3O)N(Cc1ccc(Cl)c(F)c1)C2,-1%
20,CCCN1C(=O)c2ccccc2N2C(=O)CC[C@@]12C(=O)Nc1ccccc1,91%
21,Cc1ccc(S(=O)(=O)N2CCC(c3csc(N)n3)CC2)cc1,-9%
22,O=S(=O)(N[C@H](c1nccs1)C1CC1)c1c(F)cccc1Cl,0%
23,Cc1ccc(Cl)c2ccc(NC(=O)CCNC(N)=O)nc12,0%
24,COc1ccc(CNc2nc(-c3nnc(-c4ccccc4)o3)nc3ccccc23)cc1,55%
25,Cc1ccc([C@@H]2C=C(C(=O)O)Nc3c(C(N)=O)nnn32)cc1,-14%
